About 1,300 (0.38%) of roughly 340,000 compounds were called active.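 Rule for the calls: active = maximum activity change below -70%; inconclusive = maximum activity change between -70% and -50%; inactive = maximum activity change above -50%.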 The entries come from a sample that favours actives as a whole.
% is set by controls: 0 for no effect and ±100 for the full control effect.

The target in this assay is Voltage-gated inwardly rectifying potassium channel KCNH2 (Homo sapiens) (UniProt Q12809). Put plainly: qHTS for Inhibitors of KCHN2 3.1: Wildtype qHTS. Particulars: U2OS, BacMam KCNH2, thallium flux FluxOr; at 1.84 µM; active compounds read low. A digest of the protocol: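 U2OS cells were transduced with wild-type KCNH2 virus (2.03 x 10^8 / mL) for 4 h at room temperature, then cultured overnight at 37 C. Thallium flux was read with FluxOr dye. Rate constants were normalized to DMSO controls.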
Chain of Voltage-gated inwardly rectifying potassium channel KCNH2 (Homo sapiens) (Q12809 whole entry, looked up): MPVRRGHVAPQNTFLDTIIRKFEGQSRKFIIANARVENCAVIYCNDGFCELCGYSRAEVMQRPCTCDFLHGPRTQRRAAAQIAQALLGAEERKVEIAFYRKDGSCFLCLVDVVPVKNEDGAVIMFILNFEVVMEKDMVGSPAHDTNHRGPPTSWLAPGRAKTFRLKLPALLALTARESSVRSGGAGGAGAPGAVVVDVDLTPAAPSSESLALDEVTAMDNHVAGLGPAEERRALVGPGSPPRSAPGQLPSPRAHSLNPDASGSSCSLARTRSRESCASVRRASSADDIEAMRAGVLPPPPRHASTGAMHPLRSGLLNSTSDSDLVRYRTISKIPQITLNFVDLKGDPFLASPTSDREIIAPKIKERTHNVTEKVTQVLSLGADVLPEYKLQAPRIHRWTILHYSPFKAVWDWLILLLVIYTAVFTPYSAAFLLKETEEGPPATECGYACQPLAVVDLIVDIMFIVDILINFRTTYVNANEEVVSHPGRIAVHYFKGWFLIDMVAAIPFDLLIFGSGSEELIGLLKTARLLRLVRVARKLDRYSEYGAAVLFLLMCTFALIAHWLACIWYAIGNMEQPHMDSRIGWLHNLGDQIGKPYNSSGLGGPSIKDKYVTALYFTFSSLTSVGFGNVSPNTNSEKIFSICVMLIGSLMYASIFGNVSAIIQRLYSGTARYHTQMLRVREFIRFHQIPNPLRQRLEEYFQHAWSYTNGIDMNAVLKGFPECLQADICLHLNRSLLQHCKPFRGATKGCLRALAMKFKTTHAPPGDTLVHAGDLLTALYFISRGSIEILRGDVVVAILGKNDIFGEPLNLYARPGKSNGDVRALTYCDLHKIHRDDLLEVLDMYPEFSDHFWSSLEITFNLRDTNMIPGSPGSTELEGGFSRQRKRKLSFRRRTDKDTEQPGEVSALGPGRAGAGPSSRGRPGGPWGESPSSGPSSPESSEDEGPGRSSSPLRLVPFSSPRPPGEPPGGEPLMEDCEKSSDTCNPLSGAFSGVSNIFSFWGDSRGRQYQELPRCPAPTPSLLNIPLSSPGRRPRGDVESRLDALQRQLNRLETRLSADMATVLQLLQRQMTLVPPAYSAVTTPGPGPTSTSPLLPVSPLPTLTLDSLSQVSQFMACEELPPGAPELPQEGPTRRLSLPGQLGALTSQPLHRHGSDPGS
On the technique in general: qHTS replaces the single test concentration by a dilution series.
Take `COCC1CCCCN1C(=O)c1cc(COc2ccc(C)c(C)c2)on1` (stereo not drawn): the activity change is -11.8% (inactive).
On to `Cc1cc(C)c2nc(N(CCN(C)C)C(=O)/C=C/c3cccs3)sc2c1`, for which the activity change is -136% (active).
Regarding `O=C(CN1CCN(C(=O)c2ccco2)CC1)Nc1ccc2c(c1)OCO2`, the activity change is -4.79% (inactive).
With `COc1ccc(NC(=O)CN(C)C(=O)c2cc(C)oc2C)cc1` the figure was -15.3% (inactive); with `CCOCCCN(C)C1CCN(C(=O)c2oc3ccccc3c2NC(=O)COc2cccc(C)c2)CC1`, -82.2% (active).
With `CN(C)C(CNC(=O)c1cccc(S(=O)(=O)N2CCc3ccccc3C2)c1)c1ccccc1` (stereo not drawn) the figure was 19.3% (inactive); with `COc1cc(NC(=O)C2=C(C)OCCS2)c(Cl)cc1C(=O)NCCCN1CCCC(C)C1` (stereo not drawn), 15% (inactive).
Consider `CCN(CC)C(=O)C1=C(C)N(Cc2ccc(F)cc2)C(=O)C(CC(=O)NCc2cccc3ccccc23)C1` (stereo not drawn), for which the activity change was 6.51% (inactive).
With `CCOc1ccc(CCNC(=O)COC(=O)c2ccc(C)c(S(=O)(=O)N3CCOCC3)c2)cc1OCC` the figure was -0.902% (inactive).
With `Cc1ccc(C=O)c([B-](F)(F)F)c1` the figure was -18.6% (inactive).
As for `Cc1nc2nc[nH]n2c(=O)c1NC(=O)c1cccc(OCC(C)C)c1`, the figure is -180% (active).
In the case of `CCC(Oc1ccccc1)C(=O)OCC(=O)Nc1c(C)nn(-c2ccccc2)c1C` (stereo not drawn), the activity change was 0.17% (inactive).
With `CCOc1ccc(NC(=O)N2CCN(CC)CC2)cc1` the figure was 0.628% (inactive); with `Cc1ccc(-c2ccc(CN3C(C(C)C)C(=O)N(Cc4cn(CCC5OCCO5)nn4)CCS3(=O)=O)cc2)cc1` (stereo not drawn), -23.7% (inactive).
With `COc1cccc(CC2(CO)CCCN(Cc3ccc(OC(F)F)cc3)C2)c1` (stereo not drawn) the figure was -73.9% (active).
With `O=C(CCCN1C(=O)C(c2ccccc2)Oc2cccnc21)Nc1ccccc1Br` (stereo not drawn) the figure was -7.82% (inactive); with `CSc1ncc(C(=O)Nc2ccc(C)cc2C)c(C)n1`, -213% (active); with `CC(=O)c1ccc(OCC(=O)N(C)C2CCS(=O)(=O)C2)cc1` (stereo not drawn), -11.1% (inactive).
For `O=C(Nc1ccc(Br)cc1)C1CCC(=O)N1Cc1ccccc1Cl` (stereo not drawn), the activity change was -94.2% (active).
With `CSc1ncnc2c1ncn2CCCNCC(C)c1ccccc1` (stereo not drawn) the figure was -15.1% (inactive).
As for `Cc1ccc(C(=O)N[C@H](C(=O)N2CCN(c3ncccn3)CC2)C(C)C)cc1`, the figure is 1.07% (inactive); as for `COc1ccc2oc(C(=O)NCc3ccco3)c(C)c2c1`, 26.9% (inactive); as for `CN(C)/C=C(/C(=O)c1ccccc1Cl)S(C)(=O)=O`, -134% (active).
In the case of `COc1ccc(NC(=O)N(C)C[C@@H]2OCc3cn(nn3)CCCC(=O)N([C@H](C)CO)C[C@H]2C)c(OC)c1`, the activity change is 3.91% (inactive).
As for `CCOCCCN(C)C1CCN(C(=O)c2oc3ccccc3c2NC(=O)Cc2cccc([N+](=O)[O-])c2)CC1`, the figure is -97.4% (active); as for `C[C@H](CO)N1C[C@H](C)[C@@H](CN(C)C(=O)c2cnccn2)Oc2ncc(Br)cc2C1=O`, -7.83% (inactive); as for `O=C(NCCN1CCOCC1)c1ccc2c(c1)N(Cc1cccc(Cl)c1)C(=O)c1ccccc1S2(=O)=O`, 2.54% (inactive).
With `O=C1CN(C(=O)COC(=O)c2cnc(Cl)c(Cl)c2)c2ccccc2N1` the figure was 8.42% (inactive); with `CCOC(=O)c1cnn2c(SC)ncnc12`, 9.2% (inactive).
As for `Cc1ccc(S(=O)(=O)NN=C2CC(C)(C)CC(=O)C2(C)C)cc1`, the figure is -3.73% (inactive).
Take `COC(=O)N(C)C[C@@H]1OCc2cnnn2CCCC(=O)N([C@@H](C)CO)C[C@@H]1C`: the activity change is 1.19% (inactive).
As for `Cc1nnc(SC(C)C(=O)c2c[nH]c3ccccc23)n1C1CC1` (stereo not drawn), the figure is -2.83% (inactive); as for `Cc1cc(C)c(S(=O)(=O)NCCCN2CCOCC2)cc1Br`, 12.5% (inactive).
On to `COc1ccc(C(=O)Nc2sc(C)c(C)c2CN2CCOCC2)cc1`, for which the activity change was -3.94% (inactive).
As for `O=C(COC(=O)Cc1ccc(Cl)cc1Cl)NCc1ccco1`, the figure is 5.01% (inactive); as for `CC(C)c1cc(C(=O)NC2CCCCCC2)c2ccccc2n1`, 1.65% (inactive).
As for `COCCn1c(SCC(=O)Nc2ccc(F)cc2F)nc2c(c1=O)SCC2`, the figure is -2.69% (inactive); as for `O=C(CN1CCCC1)Nc1sc2c(c1C(=O)Nc1ccccc1)CCCC2`, -93.7% (active); as for `COc1cccc(CC2(CO)CCCN(CC3=Cc4cc(OC)ccc4OC3)C2)c1` (stereo not drawn), 8.29% (inactive).
With `Cc1cc(C)cc(C(=O)NCC(=O)OCC(=O)N2CCCCC2)c1` the figure was -9.23% (inactive); with `O=C(O)c1ccccc1Cc1ccc(F)c2ccccc12`, 3.97% (inactive).
For the molecule `CCCOc1cccc(C(=O)Nc2nnn(CCC)n2)c1`, the activity change was -113% (active).
With `Cc1ccc(S(=O)(=O)N2C[C@@H](C)[C@]3(C2)[C@H](O)[C@H](OC(=O)NCc2ccccc2)C[C@H]2C(=O)N(c4ccccc4)C(=O)[C@H]23)cc1` the figure was -2.73% (inactive).
In the case of `Cc1ccc(NC(=O)COC(=O)CN2CCSC2=O)cc1F`, the activity change was -2.67% (inactive).
As for `CCOC(=O)C1CCN(C(=O)Nc2cccc(OC)c2)CC1`, the figure is -8.37% (inactive); as for `Cc1nn(C)c(Cl)c1CN1CCC(n2nccc2NC(=O)C2CCCC2)CC1`, 26.5% (inactive).
As for `CCCCNc1nc2ccccc2nc1NS(=O)(=O)c1cccs1`, the figure is -1.02% (inactive).
Turning to `CCOc1ccc(C2c3[nH]c4ccccc4c3CCN2Cc2cccn2-c2ncccn2)cc1` (stereo not drawn), the activity change is -74.4% (active).
With `CC1CCC2(CC1)NC(=O)N(CC(=O)NCc1ccco1)C2=O` (stereo not drawn) the figure was 5.92% (inactive); with `OCC1OC(n2cnc3c(N4CCCC4)ncnc32)C(O)C1O` (stereo not drawn), -11.6% (inactive).
As for `O=C(COC(=O)CSc1ccccc1)Nc1ccc(F)cc1F`, the figure is -4.38% (inactive).
With `Cc1c(C(=O)NNC(=O)c2ccncc2)oc2ccccc12` the figure was -13.1% (inactive).
Turning to `CCOC(=O)C(C(=O)c1ccccc1)C(c1ccccc1)c1nccc2ccccc12` (stereo not drawn), the activity change was 3.11% (inactive).
On to `Cn1c(CNC(=O)c2ccccc2F)nnc1SCc1ccc(F)cc1`, for which the activity change is 6.63% (inactive).
For `COc1ccc(SC[C@H](Cc2ccccc2)N2CCN(CCc3ccccc3)CCC2=O)cc1`, the activity change is -108% (active).
As for `COc1cccc(CNC(=O)CCC2CCCN(Cc3ccc(OC(F)F)cc3)C2)c1` (stereo not drawn), the figure is -23.2% (inactive); as for `CO/N=C/c1ccc(N2CCN(C(=O)c3cccc(Cl)c3)CC2)c([N+](=O)[O-])c1`, -11.9% (inactive); as for `C[C@H]1CN([C@@H](C)CO)S(=O)(=O)c2ccc(Br)cc2O[C@H]1CN(C)C(=O)c1cnccn1`, 2.27% (inactive).
With `CC(Sc1nnc(CNC(=O)c2ccccc2F)n1C)C(=O)Nc1nccs1` (stereo not drawn) the figure was -161% (active); with `O=Cc1cn(CCOc2ccc(F)cc2)c2ccccc12`, -0.818% (inactive).
As for `COCC(=O)Nc1c(C(=O)N2CCCC2)oc2ccccc12`, the figure is -3.28% (inactive); as for `COc1ccc(F)c(-c2nc(CN3CCC(c4ccccc4)CC3)c(C)o2)c1`, 21% (inactive).
On to `COc1ccc(-c2ccc3[nH]c4c(c3c2)CCN2C[C@H]3[C@H](C)ON(C)[C@H]3C[C@@H]42)cc1`, for which the activity change is -1.03% (inactive).
As for `O=C1[C@H]2[C@@H](c3ccc(C(F)(F)F)cc3)N[C@]3(CCCN(Cc4ccc(Cl)cc4)C3=O)[C@H]2C(=O)N1Cc1ccccc1`, the figure is -9.13% (inactive).
With `COc1cccc(NC(=O)CN2CCN(CC(=O)Nc3ccccc3Cl)CC2)c1` the figure was 19.7% (inactive); with `Cc1ccccc1Nc1nc(N)nc(CN2CCN(c3ccccn3)CC2)n1`, 15.1% (inactive); with `COc1ccc(NC(=O)C[C@H]2C(=O)N(CCc3ccccc3)C[C@@H]2C)cc1`, -25.6% (inactive).
As for `O=C(c1ccc(CS(=O)Cc2ccccc2Cl)o1)N1CCN(c2ccccc2)CC1` (stereo not drawn), the figure is 7.11% (inactive); as for `CN(C)CCNC(=O)/C(=C/c1cccc([N+](=O)[O-])c1)NC(=O)c1ccccc1`, -79.1% (active).
`CCC(c1nnnn1Cc1ccco1)N(Cc1cc2cc(OC)ccc2[nH]c1=O)C1CCCCC1` (stereo not drawn): the activity change is 0.509% (inactive).
Consider `O=S(=O)(NCCCN1CCOCC1)c1ccc(F)c(Cl)c1`, for which the activity change was 4.11% (inactive).
As to `O=C(COc1ccccc1F)Nc1nc(-c2ccccn2)cs1`, the activity change is -8.89% (inactive).
As for `CC1(C)Cc2cccc(OCC(=O)Nc3nccs3)c2O1`, the figure is -0.616% (inactive); as for `N#CCSc1ccccc1NC(=O)CN1C(=O)NC(CCc2ccccc2)C1=O` (stereo not drawn), -4.38% (inactive); as for `COc1ccccc1NC(=O)CCN1CCN(c2ccc(Cl)cc2)CC1`, 0.203% (inactive).
With `CCCNC(=O)c1ccc(N2CCC3(CC2)CC(c2ccc(Cl)cc2)=NO3)c([N+](=O)[O-])c1` the figure was -85.9% (active); with `O=C1c2ccccc2C(O)N1Cc1ccccc1Cl` (stereo not drawn), 23.3% (inactive); with `C[C@H](CO)N1C[C@H](C)[C@@H](CN(C)S(=O)(=O)c2ccc(Oc3ccccc3)cc2)OCc2cn(nn2)CCCC1=O`, 10.5% (inactive).
For `CC(CN1CCC(n2nccc2NC(=O)C2CCCC2)CC1)c1ccccc1` (stereo not drawn), the activity change is 15.8% (inactive).
For the molecule `c1ccc(C2c3[nH]c4ccccc4c3CCN2Cc2cccn2-c2cccnc2)nc1` (stereo not drawn), the activity change was 5.67% (inactive).
With `CC1CN(C(=O)CCC(=O)NCCCN2CCC(Cc3ccccc3)CC2)c2cc(Cl)ccc2O1` (stereo not drawn) the figure was -88.2% (active); with `CCc1ccc2ncc(C(=O)c3ccccc3)c(N3CCOCC3)c2c1`, 5.15% (inactive); with `CC1(C)CN(CCc2ccccc2)C(=O)[C@H]1CC(=O)Nc1ccc(Br)cc1`, -7.47% (inactive).
As for `O=C(c1ccc(Cl)cc1)c1ccc(OCC(O)CN2CCCCC2)cc1` (stereo not drawn), the figure is 42.5% (inactive); as for `CC1CCc2[nH]c3ccc(C(=O)N(C)CC(=O)Nc4cccc(F)c4)cc3c2C1` (stereo not drawn), 2.89% (inactive); as for `O=C(Oc1ccccc1)c1ccc2nccnc2c1`, -169% (active).
With `CC(C)CC(=O)c1c[nH]c(C(=O)NCc2ccccc2)c1` the figure was 0.798% (inactive); with `CCCCN1C(N)=NC[C@@H]1Cc1ccccc1`, -3.39% (inactive).

The values are drawn from PubChem BioAssay AID720551 (National Center for Advancing Translational Sciences (NCATS), 2013).
